Results reported in PubChem BioAssay (NCI).
About 83,000 compounds went through this panel and 20% of them were active in at least one assay; those are over-represented in the sample as a whole.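 Activity criterion: percent growth below 10, measured after cells in 96-well plates were exposed to a single compound concentration for 48 hours.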 The source made the active and inactive calls.

Tests used:
Test in all cases: NCI-60 one-dose screen, 48 h (100 = growth as untreated, 0 = no growth, -100 = all killed)
Details in all cases: 10 µM unless noted
[1] = test system: SK-MEL-2 melanoma
[2] = test system: EKVX NSCLC
[3] = test system: SN12C renal
[4] = test system: UO-31 renal
[5] = test system: TK-10 renal
[6] = test system: ACHN renal
[7] = test system: A498 renal
[8] = test system: CCRF-CEM leukemia
[9] = test system: MOLT-4 leukemia
[10] = test system: SR leukemia
[11] = test system: RPMI-8226 leukemia
[12] = test system: OVCAR-8 ovarian
[13] = test system: OVCAR-5 ovarian
[14] = test system: OVCAR-4 ovarian
[15] = test system: SK-OV-3 ovarian
[16] = test system: IGROV1 ovarian
[17] = test system: OVCAR-3 ovarian
[18] = test system: HS 578T breast
[19] = test system: NCI/ADR-RES ovarian

Measured: growth

O=C(Nc1ccc(Cl)c(Cl)c1)Nc1ccc(Cl)c([N+](=O)[O-])c1
inactive: [12] 10.9% | [13] 11.9% | [14] 27.1% | [16] 15.8%
active: [1] -43.4% | [2] 4.27% | [3] 6.3% | [4] 0.279% | [5] -0.585% | [6] 1.36% | [7] -25.9% | [8] 1.21% | [9] -30.9% | [10] -25.2% | [11] -36.2% | [15] -11.7% | [17] 6.38% | [18] 7.04% | [19] -7.67%

O=[N+]([O-])c1ccc(NS(=O)(=O)c2cc(Cl)ccc2Cl)c2ccccc12
inactive: [1] 18.7% | [2] 50.9% | [3] 45.8% | [4] 43% | [5] 75.8% | [6] 78.9% | [7] 23.9% | [8] 29.1% | [9] 46.8% | [10] 60.1% | [11] 14.1% | [12] 79.5% | [13] 89.1% | [14] 54% | [15] 59.6% | [16] 82.3% | [17] 33.7% | [18] 54.3% | [19] 59.3%

O=C1OC(c2ccc(-c3ccccc3)cc2)=C/C1=C/C=C/c1ccccc1
inactive: [1] 114% | [2] 102% | [3] 99.9% | [4] 80% | [5] 107% | [6] 102% | [7] 84.4% | [8] 24.2% | [9] 98.5% | [10] 98.3% | [11] 95% | [12] 103% | [13] 91.3% | [14] 95% | [15] 102% | [16] 99% | [17] 99.3% | [18] 86.9% | [19] 114%

C=C1C(=O)O[C@H]2[C@H]1CC/C(COC(=O)c1ccc(C#N)cc1)=C\CC[C@@]1(C)O[C@@H]21
inactive: [1] 37.9% | [2] 16% | [3] 17.4% | [5] 40.2% | [7] 99.7% | [13] 34.5% | [14] 35.9% | [15] 106% | [18] 70% | [19] 54.5%
active: [4] -1.25% | [6] 0.811% | [8] -25.8% | [9] -29.3% | [10] -10% | [11] -35.8% | [12] 1.03% | [16] 7.59% | [17] -10.7%

CC(C)(C)OC(=O)N1CC(Cn2cc(C(F)(F)F)c3c(Cl)ncnc32)C1
active: [1] -77.4% | [3] -25.4% | [4] -95.1% | [8] -26.6% | [9] -37.5% | [10] -60.9% | [11] -48.4% | [12] -72.4% | [15] -24.4% | [16] -79.1% | [17] -49.9% | [18] -9.74%
inactive: [2] 50.3% | [5] 115% | [6] 73.5% | [7] 34.2% | [13] 112% | [14] 81.6% | [19] 77.7%

CCOC(=O)C(C)(CSSCC(C)(NC(=O)c1ccc2ccccc2c1)C(=O)OCC)NC(=O)c1ccc2ccccc2c1 (stereo not given)
active: [8] -42.5%
inactive: [1] 107% | [2] 90.3% | [3] 104% | [4] 80.6% | [5] 103% | [6] 102% | [7] 136% | [9] 53.1% | [10] 61.2% | [11] 93.4% | [12] 90.6% | [13] 127% | [14] 104% | [15] 107% | [16] 93.3% | [17] 110% | [18] 118% | [19] 105%

Cc1ccn2cc(Cc3cc(=O)oc4c3ccc3ccccc34)c(=O)nc2c1
inactive: [1] 80.6% | [2] 92.5% | [3] 96.4% | [4] 80.2% | [5] 124% | [6] 95.5% | [7] 111% | [8] 95.8% | [9] 87.9% | [10] 92.7% | [11] 93.3% | [12] 100% | [13] 102% | [14] 101% | [15] 90.1% | [16] 97% | [17] 104% | [18] 95.2% | [19] 105%

O=C(Nc1ccc(F)cc1)Nc1ccc(Br)c(C(F)(F)F)c1
active: [1] -11.1% | [2] 7.24% | [4] 7.01% | [6] 2.25% | [7] 4.62% | [8] 6.73% | [11] -29.7% | [15] -8.74% | [19] 1.19%
inactive: [3] 11.3% | [5] 10.4% | [9] 12.8% | [10] 13.8% | [12] 11.4% | [13] 30.2% | [14] 22.5% | [16] 25.7% | [17] 11.9% | [18] 35.4%

CCC(N)(C(=O)O)c1ccc(F)cc1 (stereo not given)
inactive: [1] 98% | [2] 104% | [3] 102% | [4] 98.5% | [5] 95.5% | [6] 114% | [7] 117% | [8] 94.8% | [9] 90.1% | [10] 105% | [11] 98.4% | [12] 101% | [13] 111% | [14] 117% | [15] 113% | [16] 109% | [17] 99.9% | [18] 111% | [19] 106%

Cc1cn(-c2nc3c(c(NCc4ccccc4)n2)COCC3)c2cccc(C(N)=O)c12
active: [11] -15.3% [0.5 µM]
inactive: [1] 38.1% [0.5 µM] | [2] 85.9% [0.5 µM] | [3] 30.8% [0.5 µM] | [4] 55% [0.5 µM] | [5] 83.2% [0.5 µM] | [6] 39.5% [0.5 µM] | [7] 85.1% [0.5 µM] | [8] 49.1% [0.5 µM] | [9] 60.6% [0.5 µM] | [10] 50.8% [0.5 µM] | [12] 58.1% [0.5 µM] | [13] 70.8% [0.5 µM] | [14] 58.8% [0.5 µM] | [15] 111% [0.5 µM] | [16] 82.3% [0.5 µM] | [17] 91.5% [0.5 µM] | [18] 83.5% [0.5 µM] | [19] 86% [0.5 µM]

Cc1[nH]n(C(=O)c2ccncc2)c(=O)c1N=Nc1ccc(S(=O)(=O)Nc2ccncn2)cc1
active: [8] -33.9%
inactive: [1] 116% | [2] 94.4% | [3] 97% | [4] 85.1% | [5] 101% | [6] 104% | [7] 111% | [9] 102% | [10] 78.1% | [11] 60.1% | [12] 104% | [13] 114% | [14] 103% | [15] 111% | [16] 101% | [17] 106% | [18] 96.7% | [19] 114%

COc1cc(/C=C/C(=O)N2CCC=CC2=O)cc(OC)c1OC
inactive: [1] 74.9% | [2] 57.1% | [3] 45.1% | [4] 57.7% | [5] 38.7% | [7] 98.7% | [8] 15% | [9] 42.1% | [10] 10.3% | [13] 86.6% | [14] 48.8% | [15] 105% | [16] 30.9% | [17] 18.5% | [18] 84.5% | [19] 67.2%
active: [6] -7.71% | [11] -11.3% | [12] 4.06%

CCOC(=O)C1CSC(C)(C(=O)OCC)N1 (stereo not given)
inactive: [1] 99.4% | [2] 94.7% | [3] 104% | [4] 95.6% | [5] 91.9% | [6] 110% | [7] 118% | [8] 103% | [9] 92.8% | [10] 97.3% | [11] 96.3% | [12] 110% | [13] 98.2% | [14] 109% | [15] 91.7% | [16] 104% | [17] 100% | [18] 112% | [19] 101%

O=c1c(-c2ccc3c(c2)OCO3)coc2c(CO)c(O)ccc12
active: [1] -66.3% | [2] 3.55% | [3] -3.58% | [4] -81.9% | [5] -15.2% | [6] -30.5% | [7] -26.7% | [8] 1.63% | [11] 2.57% | [15] -18.3% | [16] 5.08% | [17] -55.1% | [18] 6.65%
inactive: [9] 90.3% | [10] 13.4% | [12] 24.3% | [13] 35.8% | [14] 41.7% | [19] 52%

COc1ccc(-c2cc3ccc(N(C)C)cc3nc2N)c(F)c1
inactive: [1] 47.9% | [2] 32.2% | [3] 54% | [4] 39.3% | [5] 49.1% | [6] 56.8% | [7] 47.1% | [8] 39.7% | [9] 26.3% | [10] 12.9% | [12] 26.3% | [13] 69.6% | [14] 42.2% | [15] 46.8% | [16] 54.3% | [17] 34.6% | [18] 62.8% | [19] 26%
active: [11] -19.7%
